# Reference: ChEMBL document CHEMBL3988442, “University of Dundee, Small-Polar-MMV Screening Library” (2021)
# Tests used:
# [1] = biological target: T1, Aspartate--tRNA(Asp/Asn) ligase (Mycobacterium tuberculosis (strain ATCC 25618 / H37Rv)) (UniProt P9WFW3); assay: Assay for Asp RNA synthetase-1 from Mycobacterium tuberculosis; format: functional; set-up: scale not given: direction of the effect not stated beside the values; details: 30 µM; further: in the data most compounds retested in dose-response had high values
# T1 sequence (whole entry): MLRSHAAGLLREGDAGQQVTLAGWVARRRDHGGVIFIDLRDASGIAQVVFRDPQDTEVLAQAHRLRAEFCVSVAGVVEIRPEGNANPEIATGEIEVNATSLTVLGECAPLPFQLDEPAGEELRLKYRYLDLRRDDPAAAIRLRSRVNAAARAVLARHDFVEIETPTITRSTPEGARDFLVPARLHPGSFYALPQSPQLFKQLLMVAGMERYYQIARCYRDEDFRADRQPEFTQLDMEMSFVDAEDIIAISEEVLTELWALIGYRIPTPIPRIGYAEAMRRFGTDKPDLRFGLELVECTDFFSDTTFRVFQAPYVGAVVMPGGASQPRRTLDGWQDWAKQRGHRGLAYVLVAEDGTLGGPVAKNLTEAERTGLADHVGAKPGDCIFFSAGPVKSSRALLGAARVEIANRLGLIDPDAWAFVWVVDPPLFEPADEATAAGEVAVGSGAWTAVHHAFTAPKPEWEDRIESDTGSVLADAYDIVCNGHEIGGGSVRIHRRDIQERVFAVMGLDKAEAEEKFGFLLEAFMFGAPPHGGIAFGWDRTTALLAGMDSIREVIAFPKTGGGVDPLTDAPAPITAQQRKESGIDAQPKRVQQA
# [2] = biological target: Shiga toxin 2 (Escherichia coli O157:H7) (UniProt P09385+P09386); assay: E. coli 0.157:H7 Shiga Toxin SOP - stx2 screening assay; format: functional; set-up: scale not given: direction of the effect not stated beside the values; details: 30 µM
Structure (SMILES),Percent Effect [1],Percent Effect [2]
c1coc(CN2C[C@H](OCC3CCOCC3)[C@H]3COC[C@H]32)c1,1.73%,12.6%
CN(C)C(=O)N1CCC2(CCCN(Cc3cnn(C)c3)C2)C1 (centres undefined),-0.168%,0.121%
Cc1cc(C[C@@H]2COC[C@@H]2NC(=O)CN2CCCN(C)CC2)on1,-1.58%,-5.15%
Cc1ccc(CN2CC[C@H]3[C@@H]2CCC(=O)N3CCN2CCCC2)s1,2.78%,-33.4%
Cc1nc2cc(=O)[nH]n2c(C)c1CC(=O)Nc1ccc2ccccc2n1,1.28%,36.5%
CN1CCOC(CNC(=O)CCCOCCc2ccccc2)C1 (centres undefined),-3.72%,1.69%
CCN(C(=O)COC)C(c1cccnc1)c1cc(C)cc(C)c1 (centres undefined),1.28%,-51.4%
Cc1ccc(Cl)cc1N1CCC(CNC(=O)CCn2ccnc2)C1 (centres undefined),-2.41%,-19.4%
O=C(Nc1cccc(N2CCCC2)c1)C1CCCN1c1nccs1 (centres undefined),1.21%,-4.67%
CC(NC(=O)CCc1cccs1)c1nnc2n1CCC2 (centres undefined),-0.379%,3.4%
CC(=O)N1CCc2c(nc(-c3ccccn3)nc2N(C)CC(O)CO)C1 (centres undefined),-6.34%,26.6%
Cc1ccc(CN2CCC3(CC2)OC(C(=O)N(C)C)c2ccccc23)o1 (centres undefined),3.43%,-27.1%
CCOc1ncccc1NC(=O)N1CCc2ccccc2C1,19.1%,3.47%
Cc1ccc(NC(=O)C(C)N2CCCN(c3nccs3)CC2)c(C)c1 (centres undefined),-4.7%,-49.5%
CC(C)c1csc(C2CCCN(C(=O)c3ccc(=O)n(C)n3)C2)n1 (centres undefined),-1.11%,-6.52%
Cc1noc(C(C)C)c1C(=O)N1CCOCC1CC(=O)c1ccco1 (centres undefined),2.61%,-4.27%
CC(C(=O)NCc1cccc(N2CC=CC2)c1)n1cccn1 (centres undefined),-1.41%,27.1%
NC(=O)C1CN(C(=O)Nc2ccccc2SC(F)(F)F)CCO1 (centres undefined),-5.1%,-11.7%
CC(=O)N1CC[C@H]2OCC[C@@H](C(=O)N3CCCCO3)[C@@H]2C1,0.958%,-16.9%

Structure (SMILES),Percent Effect [1],Percent Effect [2]
CC(=O)N(Cc1ncc(C)o1)C1CCN(CCNC2CCCCC2)C1 (centres undefined),1.34%,-30.8%
O=S1(=O)COCCN1Cc1cccc(Cl)c1,-0.479%,10.7%
COC(=O)c1cc(C(=O)N2CCOCC2(C)C)n(-c2ccccc2)n1,-4.48%,13.3%
COc1cccc2c1OCC(CNC(=O)CSc1nc(N)n[nH]1)C2 (centres undefined),2.1%,6.55%
CN(C)CC1CN(Cc2cccc(C(=O)N(C)C)c2)CCO1 (centres undefined),-3.06%,-24.2%
CCCNC(=O)c1cc2c(c3ccccc3n2C)n1C(=O)N(C)C,2.3%,-2.9%
COCc1cnc2n1CCN(Cc1cccnc1)C2C (centres undefined),4.46%,-10.3%
CCOCC1CC2(CCN(Cc3ccccn3)CC2)CO1 (centres undefined),0.869%,-0.96%
CNC(=O)[C@@]12CCO[C@@H]1CCN(S(=O)(=O)c1cccc(C)c1)C2,-4.6%,9.63%
CCOc1ccc(S(=O)(=O)NCc2cccnc2N(C)C)cc1,1.46%,-16.7%
c1ccc(-c2noc(CNC3CCc4ncnn4C3)n2)nc1 (centres undefined),0.903%,16.9%
CN(Cc1ccsc1)C(=O)Nc1cccnc1N1CCCC1,1.88%,-69.4%
CC(=O)N1CC(Cc2nccc3ccn(C)c23)C1,1.31%,-32.1%
CC(NC(=O)CSCC#N)c1ccccc1 (centres undefined),2.98%,13.3%
CN(C)C(C(=O)N1CCCC1)c1ccccc1F (centres undefined),3.9%,-23.9%
CCOC(=O)N1CCN(C(=O)CCn2ccc3c(OC)cccc32)CC1,0.389%,-14.3%
CCOc1nc2cccnc2n(CC(=O)NCCOC)c1=O,-2.81%,-9.03%
CNC(=O)c1cnc(/C=C/c2cc(OC)cc(OC)c2)s1,5.76%,-89.3%
O=C(NC(Cc1ccsc1)c1nccs1)C1CCOCC1 (centres undefined),1.44%,15.3%

Structure (SMILES),Percent Effect [1],Percent Effect [2]
Cc1ccc(C)n1-c1ccc(C(=O)NCCNc2ncccn2)cc1,5.76%,7.86%
CC(C)(C)c1ccc(C2(C(=O)NCCCS(C)(=O)=O)CC2)cc1,8.98%,-49.3%
Cc1nn(C)c(Cl)c1CNCc1cccnc1N1CCN(C)CC1,-1.56%,-1.67%
CN(C)C(=O)CN1CCCCC1c1nc(N)ncc1-c1ccccc1 (centres undefined),-1.04%,1.46%
COc1ccc(-n2ccc(C(=O)N3CCN(C)CC3C)n2)cc1 (centres undefined),-10.9%,-0.158%
Cc1ccc(OCCC(=O)NC2CCc3nc(C)cn3C2)cc1 (centres undefined),3.86%,-17.6%
CN(C)Cc1nnc(C2CCN(C(=O)CCc3cccs3)CC2)n1C,-0.948%,-11.1%
CCN1CCCC1CN(CCN(C)C)S(=O)(=O)c1cccc(C#N)c1 (centres undefined),5.06%,-21%
Cc1cnn(CCNCc2nc(-c3ccccc3Cl)no2)c1,-2.88%,-10.8%
CC(C)Cc1nc(OCC(=O)O)c(C#N)c2c1CCC2,0.639%,-5.61%
NC(=O)C(CNC(=O)Cc1ccc(F)cc1)Cc1ccc(F)cc1 (centres undefined),-1.56%,-30.7%
Cn1ncc2c(=O)[nH]c(CN3CCC(Cc4ccccc4)CC3)nc21,-5.37%,0.0557%
O=C(NC1CCS(=O)(=O)C1)N1CCN(c2cnccn2)CC1 (centres undefined),-1.72%,-8.56%
Cc1ccc(-c2nc(CNCCn3cccn3)cs2)o1,-0.233%,13%
O=C(Cc1ccc2c(c1)OCCO2)NCCc1nnc2n1CCC2,6.11%,15.8%
COc1cccc(CNc2cnn(C)c(=O)c2Cl)c1,-6.1%,11.4%
COCCN1CCC(NCc2cccnc2)C1 (centres undefined),4.4%,15.8%
Cc1ccc(-c2nc(CN3CCc4nn(C)c(=O)cc4C3)co2)cc1,40.1%,-3.75%
CN(CCCc1cnn(C)c1)C(=O)C1CCOC1 (centres undefined),5.2%,-36.5%
